Data on 37 molecules can be found in PubChem BioAssay AID1224854 (National Center for Advancing Translational Sciences (NCATS), 2016).

Inconclusive results are not listed. Where a call stands in place of a potency, no number is given. The source made the active and inactive calls. The call rests on the fitted dose curve; in most records, active means well fitted activation curve with a large enough effect; inconclusive means small, poorly fitted or top-dose-only effect; inactive means flat fitted curve, though single readings scatter.

A short description of the assay: Cell viability assay for measurement of the protective activity of small molecules against cell death caused by Zika virus infection in human astrocytoma cells. To be noted: SNB-19 Zika virus cytoprotection, ATP luminescence, 72 h; series mostly up to 46.1 µM. The essentials:
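Percent inhibition of Zika-induced cell death derived from ATP-content luminescence after 72 h at 37 C. Compounds were added to SNB-19 cells 1 h before virus at 2 FFU/cell.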
In the case of `CCCCC1C(=O)N(c2ccccc2)N(c2ccc(O)cc2)C1=O` (configuration not stated), the Potency was 19.5 µM (active).
For `COc1ccnc2c1CCCCC2S(=O)c1nc2ccccc2[nH]1` (configuration not stated) the value was “inactive”.
With `Cc1ccc2c(n1)Oc1ccc(C(C)C(=O)OCC(=O)N(C)C)cc1C2` (configuration not stated), the Potency result is “inactive”.
To `Clc1ccccc1-c1nc(-c2ccncc2)no1` belongs “inactive”; to `Cc1cccc(C#Cc2ccccc2)n1`, “inactive”; to `O=C(O)[C@H](CC(=O)N1C[C@@H]2CCCC[C@H]2C1)Cc1ccccc1`, “inactive”.
For `COc1cccc(-c2ccc(NC(=O)C3=C(C(=O)O)CCC3)c(F)c2)c1` the value was “inactive”.
Consider `O=C1C(Cl)=C(NCCN2CCOCC2)C(=O)c2ncccc21`, for which the Potency entry is “inactive”.
For `CCC(C)SSc1ncc[nH]1` (configuration not stated) the value was 24.5 µM (active); for `COc1ccc(-c2cc(=O)c3c(O)cc(O)cc3o2)cc1O`, “inactive”.
For `CC(=NNC(=S)N1CCC1)c1ccccn1` the value was 0.69 µM (active).
For `O=c1[nH]nc(Sc2ncc([N+](=O)[O-])s2)n1-c1ccc2c(c1)OCCO2` the value was 6.15 µM (active); for `Nc1c(S(=O)(=O)O)cc(Nc2ccc(Nc3nc(Cl)nc(Nc4ccc(S(=O)(=O)O)cc4)n3)c(S(=O)(=O)O)c2)c2c1C(=O)c1ccccc1C2=O`, “inactive”; for `CC(C)c1ccc2oc3nc(N)c(C(=O)O)cc3c(=O)c2c1`, “inactive”.
On to `CCOCCOC(=O)/C=C/c1ccc(OC)cc1`, for which the Potency entry is “inactive”.
On to `O=c1c(-c2ccc(O)cc2)coc2cc(OC3O[C@H](CO)[C@H](O)[C@H](O)[C@H]3O)cc(O)c12` (some centres not stated), for which the Potency result is “inactive”.
To `COCCn1c2c([n+](Cc3cnccn3)c1C)C(=O)c1ccccc1C2=O` belongs “inactive”; to `CC1(C)Cc2c(sc(NC(=S)NC(=O)c3ccccc3)c2C(=O)O)CO1`, “inactive”; to `COc1ccc2nc(NC(=O)Nc3ccccc3)sc2c1`, “inactive”.
To `C[C@@H](O[C@H]1OCCN(Cc2n[nH]c(=O)[nH]2)[C@@H]1c1ccc(F)cc1)c1cc(C(F)(F)F)cc(C(F)(F)F)c1` belongs “inactive”; to `COc1cc2nc(-c3ccc(N4CCN(C)CC4)cc3)nc(NCCN3CCOCC3)c2cc1OC`, 1.95 µM (active).
For `CC(=O)Oc1ccccc1C(=O)Nc1ncc([N+](=O)[O-])s1` the value was 31.6 µM (active).
In the case of `NC(=O)c1cccc2[nH]c(-c3ccc([C@H]4CCCN4)cc3F)nc12`, the Potency result is “inactive”.
For `CCN(CC)c1ccc(C(=C2C=CC(=[N+](CC)CC)C=C2)c2cc(S(=O)(=O)O)ccc2S(=O)(=O)[O-])cc1` the value was “inactive”.
In the case of `O=C(O)CCC(=O)c1ccc(-c2ccccc2)cc1`, the Potency result is “inactive”.
For `CC(C(=O)O)c1ccc(C(=O)c2cccs2)cc1` (configuration not stated) the value was “inactive”.
In the case of `Cc1ccc(C(=O)c2ccc(CC(=O)O)n2C)cc1`, the Potency entry was “inactive”.
To `CCN1/C(=C/C=C/c2sc3ccccc3[n+]2CC)Sc2ccccc21` belongs “inactive”; to `O=C(O)[C@@H](c1ccc(OCc2ccc3ccccc3n2)cc1)C1CCCC1`, “inactive”.
For `Nc1ncnc2c1ncn2[C@@H]1O[C@@H](CO)[C@H](O)[C@H]1O` the value was “inactive”; for `CC1(C)OC2=C(C(=O)c3ccccc3C2=O)[C@H](NCc2ccccc2)[C@H]1O`, “inactive”.
For `Cc1cc(O)c2c(c1)C(=O)c1cc(O)cc(O)c1C2=O` the value was “inactive”; for `Oc1ccc(/C=C/c2cc(O)cc(O)c2)cc1`, “inactive”.
With `O=C(Nc1ncc([N+](=O)[O-])s1)c1cccs1`, the Potency entry is “inactive”.
For `O=c1cc(-c2ccccc2)oc2cc(O)c(O)c(O)c12` the value was “inactive”.
`CCCS(=O)c1ccc2nc(NC(=O)OC)[nH]c2c1` (configuration not stated): the Potency entry is “inactive”.
As for `c1ccc(CCNc2nc(-c3ccccc3)cs2)cc1`, the Potency result was “inactive”.
